Compound activity from PubChem.
A selection: hits, their analogues and other compounds. The true share with any hit is near 1.9%.
HTT cytoprotect – cytoprotection in Huntington HTT-Q103 PC12 cell model; PC12 HTT-Q103 induced, cytoprotection, ATP luminescence, 40 h; Potency, µM (series often up to 56.4 µM), for inactives: cytoprotection (ATP increase), hits mostly activators; 230,000 compounds, 0.14% hits; AID 1471; also: % of control where 0% means no effect; nearly all actives have a fitted effect of over 45% in size
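Huntington model: PC12 line, ecdysone-inducible HTTQ103 exon1–GFP, tebufenozide 100 nM. Test articles in a dose series. Endpoint luminescence from cellular ATP.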
NPSR antagonist – antagonists of human neuropeptide S receptor cAMP signaling; Q6W5P4; CHO-NPSR cells, cAMP TR-FRET, antagonist mode; Potency, µM (top dose mostly 38.3 µM), inactives show at the top dose activity change, negative = inhibition, hits mostly inhibitors; 220,000 compounds, 1% hits; AID 1461; also: % is scaled to controls: 0 for no effect and ±100 for the full control effect; nearly all actives have a fitted effect of over 50% in size
Target sequence (Q6W5P4 whole entry, looked up): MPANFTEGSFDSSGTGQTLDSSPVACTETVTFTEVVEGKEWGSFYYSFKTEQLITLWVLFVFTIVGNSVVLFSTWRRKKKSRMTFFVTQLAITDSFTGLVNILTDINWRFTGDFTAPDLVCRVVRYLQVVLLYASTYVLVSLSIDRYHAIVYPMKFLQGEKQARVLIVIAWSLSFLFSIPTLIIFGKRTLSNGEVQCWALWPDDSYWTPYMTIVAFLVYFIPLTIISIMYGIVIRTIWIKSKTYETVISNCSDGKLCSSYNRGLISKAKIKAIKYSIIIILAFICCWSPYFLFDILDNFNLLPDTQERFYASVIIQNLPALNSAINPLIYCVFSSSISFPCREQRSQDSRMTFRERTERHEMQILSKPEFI
IMPase Li inh – cell-permeable IMPase inhibitors with lithium potentiation; 210,000 compounds, 0.35% hits; AID 1457; CHO-M1 cells, IP1 TR-FRET (IP-One), carbachol + lithium; Potency, µM (highest dose often 59.4 µM), inactives show at the top dose activity, negative = IMPase inhibition, most hits filed as inhibitors;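 also: IP1 builds up when IMPase is blocked and the TR-FRET signal falls; plate controls were basal vehicle for no effect and high inhibitor control for full effect; nearly all actives have a fitted effect of over 50% in size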
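CHO cells stably expressing M1 receptor (2000/well) were cultured 16–30 h, then exposed to compounds with a small lithium addition for 30 min at 37C. IP1 was measured by TR-FRET competition; AC50 from Hill fits.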
ERK EGF block – EGF-driven ERK pathway inhibition | HEK293-V1b, EGF-stimulated phospho-ERK AlphaScreen | Potency, µM (series often up to 11.5 µM), for the others: at the highest dose activity change, negative = inhibition, hits mostly inhibitors | 130,000 compounds, 0.41% hits | AID 1454;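 also: plate controls were stimulated vehicle wells for no effect and unstimulated vehicle basal for full effect; nearly all actives have a fitted effect of over 55% in size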
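Concentration-response of compounds against EGF-driven ERK phosphorylation in V1b-expressing HEK293 cells; 30 min preincubation, 5 min EGF, AlphaScreen detection; Normalized to DMSO basal and 25 nM EGF.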
HttQ103 aggreg – reduces HttQ103-GFP aggregates in PC12 cells | PC12 HttQ103-GFP aggregates, Acumen cytometry, 40 h | Potency, µM (highest dose often 46.1 µM), for inactives: top-dose activity change, negative = inhibition, hits mostly inhibitors | 220,000 compounds, 1.1% hits | AID 1688; also: % is scaled to controls: 0 for no effect and ±100 for the full control effect; nearly all actives have a fitted effect of over 60% in size
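Ecdysone-promoter PC12 model expressing HTT exon 1 Q103 fused to GFP, induced by tebufenozide at 100 nM final. Compounds titrated; aggregates sized 1–25 µm scored on a 488 nm laser cytometer.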
* marks the source's active call; other numbers are inactive results; ? = inconclusive; . = no result given; [ ] = dose if it differs, or a comment. Calls follow the shape of the dose curve; as a rule, active = well fitted curve in the direction sought with a large enough effect; inconclusive = small, poorly fitted or top-dose-only effect, or another doubt; inactive = no such curve, though single readings can be large; an effect the other way counts as inactive or inconclusive. Potency is read from the fitted curve at half-maximal effect.

SMILES	HTT cytoprotect	NPSR antagonist	IMPase Li inh	ERK EGF block	HttQ103 aggreg
CCOC(=O)c1c(CSC(=N)N)n(-c2ccc(Br)cc2)c2cc(Br)c(OC(C)=O)cc12	.	10µM*	16%	?	-21%
COC(=O)c1ccccc1S(=O)(=O)N(Cc1cc2ccc(OC)cc2[nH]c1=O)CC1CCCO1 (centres undefined)	-4%[10 µM]	-12%[46.1 µM]	28%[38.3 µM]	.	3.5µM*
CC(C)(C)c1cc(C(=O)/C=C/c2ccc(C(=O)O)cc2)cc(C(C)(C)C)c1	2.5µM*	.	1%	?	.
COC(=O)NC(CCc1ccccc1)C(C(C)=O)C(=O)OC (centres undefined)	0%	.	7%	5%	.
N#C/C(=C\c1cc([N+](=O)[O-])ccc1Cl)C(N)=O	1.3µM*	-5%	14%	-11%	6%
O=C(O)C(Oc1ccc2ccc(=O)oc2c1)c1ccccc1 (centres undefined)	?	.	13%	-2%	.
O=C(O)c1ccc2c3c(cccc13)C(=O)N(c1ccccc1O)C2=O	-15%	.	.	.	.
Cc1ccccc1-c1nc(P(=O)(c2ccccc2)c2ccccc2)c(N2CCOCC2)o1	-7%[10 µM]	51%	.	1%[57.5 µM]	-6%[9.22 µM]
Cc1ccc2nc(-c3ccc(NC(=O)CCS(=O)(=O)c4ccccc4)cc3)sc2c1	-11%[10 µM]	12%	13µM*	2%	-2%
CCCCN(C)C1=CC2=CC(=C(C#N)C#N)CCC2CC1 (centres undefined)	6%[10 µM]	-34%	22%	-5%	0.32µM*
O=P(CCCCCCCCCP(=O)(c1ccccc1)c1ccccc1)(c1ccccc1)c1ccccc1	-124%	13µM*	44%[38.3 µM]	.	11µM*
CC1(NC[C@@H](O)COc2cccc3[nH]ccc23)CCC(C(C)(C)NC(=O)CBr)CC1 (some centres undefined)	35%[1.9 µM]	.	.	.	.
CC(C)[C@H](NC(=O)OC(C)(C)C)c1nnc(S(=O)(=O)Cc2c(F)cccc2Cl)o1	-115%	13µM*	48%[38.3 µM]	.	10µM*
Oc1ccc(CN2CCN(Cc3ccccc3)CC2)c2cccnc12	-4%	-26%[46.1 µM]	2%[38.3 µM]	.	3%
C[C@H](NC(=O)c1[nH]cnc1C(=O)Nc1ccc(CNC(=O)OC(C)(C)C)cc1)C(=O)OCc1ccccc1	-7%[10 µM]	-44%	.	32µM*	-1%[9.22 µM]
CCN1C/C(=C/c2cccc([N+](=O)[O-])c2)C(=O)/C(=C/c2cccc([N+](=O)[O-])c2)C1	-23%[10 µM]	2.5µM*	14%	?	?
CCC(C)(C)n1nnnc1C(c1ccc(C)cc1)N1CCN(Cc2ccc3c(c2)OCO3)CC1 (centres undefined)	21%[10 µM]	-15%[46.1 µM]	4%	3%	2%
COc1ccc(Nc2nc3ccccc3nc2NS(=O)(=O)c2cccs2)c(OC)c1	0%[10 µM]	-26%	.	12%[57.5 µM]	-17%[9.22 µM]
CC(C)(C)c1nnc(N/N=C/c2cc(Br)ccc2O)n(N)c1=O	-24%[10 µM]	?	16%	?	13µM*
O=C1CCCc2nc(N3CCN(Cc4ccccc4)CC3)ncc21	-22%	-6%[46.1 µM]	-8%[38.3 µM]	.	11µM*
CCc1nnc(NC(=S)Nc2ccccc2)s1	-19%	-31%	-6%	-5%	9%
CC#CCN1c2ccccc2[C@]23C[C@@H](C(=O)OC)N(S(=O)(=O)c4ccc(C#N)cc4)C2=NC(C(=O)OC)=C(C(=O)OC)[C@H]13	-21%[10 µM]	.	-8%	.	.
N#Cc1c(-c2ccccc2)nc(-c2ccccc2)[nH]c1=O	-15%	-21%[46.1 µM]	3.5µM*	.	11%
O=C(NC(=S)NNC(=O)c1cccs1)c1ccco1	-77%	-6%[46.1 µM]	-7%[38.3 µM]	.	11µM*
CC(C)(C)OC(=O)N[C@@H](Cc1ccccc1)c1nnc(S(=O)(=O)Cc2cccc(F)c2)o1	7%[0.074 µM]	?	2%[38.3 µM]	.	?
SMILES	HTT cytoprotect	NPSR antagonist	IMPase Li inh	ERK EGF block	HttQ103 aggreg
COc1cccc(/C=N/NC(=O)CN2CC(c3ccccc3)CC2=O)c1O (centres undefined)	.	3%	-5%	8%	3.5µM*
O=C1/C(=C/c2ccncc2)CCc2ccccc21	10%[10 µM]	2%	.	?	-1%[9.22 µM]
CO/N=C(\C(=O)N[C@@H]1C(=O)N2C(C(=O)[O-])=C(C[n+]3cccc4c3CCC4)CS[C@H]12)c1csc(N)n1	24%	.	.	.	14%
CN(C)c1cc[n+](Cc2c(Cl)cccc2Cl)cc1	-39%[10 µM]	1%[46.1 µM]	22%	6%	8.9µM*
COc1ccccc1NC(=O)c1nnn(CC(=O)Nc2cccc(SC)c2)c1N	-3%[10 µM]	?	6.3µM*	.	13%
CCN(CC)CCCCn1c(-c2ccccc2)nc2c(Nc3ccccc3)nc(C)nc21	-27%	.	24%	-3%	.
C=C(C)COc1ccc(-c2n[nH]c(C)c2-c2ccc(Br)cc2)c(O)c1	-16%	?	29%[38.3 µM]	.	7.9µM*
CCCCN1C(=O)/C(=C/C=C2\SCCN2C)SC1=S	-37%	-45%	31%	?	?
Cn1c(=O)c2c(nc(/C=C\c3cccc(Cl)c3)n2C)n(C)c1=O	-6%[1.9 µM]	.	.	.	.
OC(CN1c2ccccc2Sc2ccccc21)Cn1nnc2ccccc21 (centres undefined)	10%[10 µM]	-19%[46.1 µM]	25%	.	?
COC(=O)N1C2=C(c3ccccc3[C@@H]1CC(=O)Nc1ccc3ccc4cccc5ccc1c3c45)[C@@H]1C(=O)N(c3ccccc3)C(=O)[C@@H]1[C@H](C)C2	6%[10 µM]	.	10%	.	.
c1ccc(N2CCN(c3ncnc4sc5c(c34)CCC5)CC2)cc1	-14%	?	12%[38.3 µM]	.	11µM*
N#CCCCS(=O)(=O)c1nnnn1C1CCCCC1	.	.	5%	2%	.
O=C(CSc1nnc(-c2ccncc2)n1Cc1ccco1)OC1CCCCC1	-5%	-6%[46.1 µM]	13%[38.3 µM]	.	4%
CN(C)c1ncc2nc(-c3ccc(Cl)cc3)c(=O)n(CCC#N)c2n1	3%	.	-4%	.	.
COc1ccc2[nH]c3c(N4CCc5ccccc5C4)ncnc3c2c1	-63%[10 µM]	?	.	32µM*	-12%[9.22 µM]
NC(=O)N/N=C\c1cc(Br)ccc1O	11%[10 µM]	35%	-9%	-5%	1%
O=C(c1cnc(N2CCN(c3ccccn3)CC2)c2ccccc12)N1CCN(c2cccc(Cl)c2)CC1	-71%	-14%	16%	10%	7.9µM*
Cc1cccc(S(=O)(=O)Nc2nc3ccccc3nc2Nc2ccc3c(c2)OCO3)c1	-15%[10 µM]	3%	20%	4%	5%
